Only some compounds are listed: those with a hit (about 7.4% of all), similar ones and a draw of the others.
Rab9 promoter act – activators of Rab9 promoter; Huh7 Rab9 promoter-luciferase reporter, luminescence, 24 h; Potency, µM (highest dose often 9.22 µM), for the others: top-dose activation, negative = inhibition, usual class: activators; hit rate 2.8% among 320,000; AID 485297; note: % of control where 0% means no effect; nearly all actives have a fitted effect of over 60% in size
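Quantitative HTS format; Huh7 Rab9-luciferase reporter cells (1500/well) receive compound 2 h post-plating, incubate 24 h at 37 °C, then get luciferase reagent for 10 min before luminescence reading.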
FLuc modulator – inhibits or activates purified firefly luciferase, miR-21 counter-screen; Potency, µM (series often up to 57.5 µM), for the others: at the highest dose activity change, negative = inhibition, most hits filed as inhibitors; purified FLuc, Km substrates, luminescence inhibition; AID 588342; P08659; hit rate 6.9% among 360,000;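 note: plate controls were vehicle for no effect and reference inhibitor for full effect; nearly all actives have a fitted effect of over 55% in size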
Target sequence (P08659 whole entry, looked up): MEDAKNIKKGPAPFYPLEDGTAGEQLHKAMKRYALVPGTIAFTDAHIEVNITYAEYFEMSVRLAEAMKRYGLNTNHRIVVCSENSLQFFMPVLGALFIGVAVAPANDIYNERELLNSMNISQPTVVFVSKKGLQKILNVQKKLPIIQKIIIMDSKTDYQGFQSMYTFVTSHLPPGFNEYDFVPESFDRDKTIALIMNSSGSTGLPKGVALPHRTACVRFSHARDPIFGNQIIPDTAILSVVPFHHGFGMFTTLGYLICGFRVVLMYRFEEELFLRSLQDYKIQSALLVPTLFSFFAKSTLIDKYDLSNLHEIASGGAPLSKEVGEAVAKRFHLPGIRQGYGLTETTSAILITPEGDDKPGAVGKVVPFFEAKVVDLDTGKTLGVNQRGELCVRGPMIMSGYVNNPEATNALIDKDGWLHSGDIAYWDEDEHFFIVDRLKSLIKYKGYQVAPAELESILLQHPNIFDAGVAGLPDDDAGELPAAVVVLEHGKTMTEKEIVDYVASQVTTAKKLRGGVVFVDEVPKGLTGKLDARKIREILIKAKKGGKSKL
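Purified P. pyralis luciferase (10nM final) with 10uM D-luciferin and 10uM ATP (Km levels) in 50mM Tris acetate pH 7.5, 10mM Mg acetate, 0.01% Tween-20, 0.05% BSA; qHTS 6-point titration, ~60 µM downward; luminescence read.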
NPC1 prom act – activators of NPC1 promoter; Huh7 NPC1 promoter luciferase reporter, 24 h; Potency, µM (series often up to 9.22 µM), for inactives: top-dose activation, actives largely listed as activators; hit rate 2.4% among 320,000; AID 485313; note: % of control where 0% means no effect; nearly all actives have a fitted effect of over 60% in size
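Cells: Huh7 expressing luciferase under the NPC1 promoter, 1500/well. Seeded 2 h, compound added, incubated 24 h at 37 °C. Luciferase reagent, 10 min ambient, then luminescence.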
ELG1 genotox – genotoxicity induction in ELG1-luciferase HEK293T cells. Potency, µM (top dose mostly 46 µM), without a hit: top-dose activity change, positive = activation, most hits filed as activators. HEK293T ELG1-luciferase reporter, luminescence, 16 h. hit rate 1.3% among 330,000; note: % of control where 0% means no effect; nearly all actives have a fitted effect of over 60% in size
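ELG1-luciferase HEK293T cells, 2,000/well; compound pinned in; 16 hr, 37 °C, 5% CO2; ONE-Glo, 30 min RT; luminescence on CCD imager.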
SMN2 splice enh – enhancers of SMN2 splice variant expression. HEK293 SMN2-luciferase splicing reporter, luminescence, 30-36 h. Potency, µM (doses to about 46.1 µM), for inactives: at the highest dose activity change, positive = activation, actives largely listed as activators. hit rate 2.8% among 210,000. AID 1458; note: % of control where 0% means no effect; nearly all actives have a fitted effect of over 55% in size
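HEK293 cells carry an SMN2 minigene-luciferase reporter in which exon 7 inclusion puts luciferase in frame. Cells were seeded at 2000 cells/well, attached for 10-12 hours, then exposed to compounds for 30-36 hours at 37C before ONE-Glo luminescence.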
Numbers without * were called inactive; ? = inconclusive; / = not tested or not shown; [ ] = remark or other dose. Calls come from the whole dose curve; as a rule, active = well fitted curve in the direction sought with a large enough effect; inconclusive = small, poorly fitted or top-dose-only effect, or another doubt; inactive = no such curve, though single readings can be large; an effect the other way counts as inactive or inconclusive. Potency is the fitted concentration of half-maximal effect.

SMILES | Rab9 promoter act | FLuc modulator | NPC1 prom act | ELG1 genotox | SMN2 splice enh
C/C(=N\Nc1ncnc2sc(C)c(C)c12)c1ccccn1 | 8% | 5.4µM* | ? | ? | /
C/C(=C\c1ccccc1)C(=O)Nc1nccs1 | 3.5µM* | 9.5µM* | 2.5µM* | ? | 11µM*
O=C(N/N=C/c1ccc([N+](=O)[O-])o1)C(=O)Nc1ccc(C(=O)O)cc1 | -4% | -6% | 2% | -3% | /
CCc1ccccc1NS(=O)(=O)c1ccc2c(c1)CC(=O)N2 | / | -6% | / | / | 1%
COc1ccc(Nc2ncc(C(=O)Nc3ccc(F)cc3F)c3ccccc23)cc1 | / | -2% | / | / | 6%
O=C(/C=C/c1ccoc1)c1ccccc1O | -3% | 9.5µM* | -3% | ? | -7%
O=C(CSc1c2c(nc3cc(Cl)ccc13)CCCC2)N1CCN(c2ccccc2F)CC1 | / | -14% | / | / | -32%
O=C(N/N=C/c1c[nH]c2ccc(Br)cc12)c1ccncc1 | -1% | 3% | 4% | 0% | 7%
CCOC(=O)c1nn(-c2ccc(Cl)cc2)cc1O | ? | 11µM* | ? | ? | /
COc1cccc(C(=O)Nc2cccc(-c3cn4ccsc4n3)c2)c1OC | / | 15µM* | / | / | /
O=C(Nc1ccc(F)cc1)N1CCc2ccccc2C1 | ? | 24µM* | 4µM* | ? | /
COc1cc(/C=N/NC(=O)c2cc(-c3ccccc3)nc3ccccc23)cc(OC)c1O | 2% | 24µM* | -5% | -3% | /
Nc1cccc(OCc2nc(N)nc(N)c2-c2ccc(Cl)cc2)c1 | / | / | / | / | -12%[9.22 µM]
COc1cc(OC)c(C(=O)O/N=C(\N)c2cccc(C)c2)cc1OC | 1%[1.84 µM] | ? | 4% | 6% | /
O=C1c2ccccc2C(=O)N1CCSC(=S)N1CCOCC1 | ? | 12µM* | ? | ? | ?
Cc1ccc(C2=NN(C(=O)c3ccco3)C(O)(C(F)(F)F)C2)cc1 (configuration not stated) | -2% | 19µM* | -1% | -2% | /
O=C(/C=C/c1ccccc1Cl)Nc1cccc(O)c1 | ? | 1.1µM* | ? | ? | ?
Cc1cccc(OCC(=O)Nc2cccc3cccnc23)c1C | / | 1% | / | / | -8%
CCCS(=O)(=O)c1c(S(=O)(=O)CCC)c2cc(C(C)(C)C)ccn2c1C(=O)c1ccc(C)cc1 | / | 2% | / | / | 1%
CCOc1ccc(C(=O)Nc2cccc3cccnc23)cc1 | 0% | ? | 3% | 12% | /
O=C(Nc1nnc(S(=O)(=O)N2CCCC2)s1)c1ccccc1Cl | 1% | 4.8µM* | -1% | -1% | /
CCOc1ccc(S(=O)(=O)Nc2cccc(C(=O)N3CCN(C(C)=O)CC3)c2)cc1 | 1% | 15% | 0% | 2% | /
CCOC(=O)COn1c(=O)c(-c2cc3ccccc3o2)[n+]([O-])c2ccccc21 | 2.2µM* | 2.4µM* | ? | ? | 14µM*
Cn1c(O)c(/C=N/NC(=O)c2cc3ccccc3cc2O)c2ccccc21 | 3.5µM* | 17µM* | ? | ? | /
Cc1nn(Cc2ccc(C(=O)NC(C)(C)C)o2)c(C)c1Br | -24% | -1% | -21% | -8% | -48%
SMILES | Rab9 promoter act | FLuc modulator | NPC1 prom act | ELG1 genotox | SMN2 splice enh
c1ccc(SCc2nc(-c3ccccn3)no2)cc1 | ? | 17µM* | 3.5µM* | 18µM* | 11µM*
CCc1noc(-c2ccc(N(C)Cc3ccc(OC)cc3)c([N+](=O)[O-])c2)n1 | / | -14% | / | / | /
CCOc1ccc(-c2ccc(SCC(=O)NC3CCCCC3)nn2)cc1 | 1.6µM* | 0.38µM* | 2µM* | ? | /
O=C(/C=N/NC(=O)c1ccc(Cl)cc1Cl)c1ccccc1 | ? | 2.7µM* | 21% | 12% | /
CCc1ccc(NC(=O)CSc2nc(-c3cccc(OC)c3)nc3c2Cc2c(CO)cnc(C)c2O3)cc1 | / | -6% | / | / | /
Cn1c(NCc2c[nH]c3ccccc23)nc2ccccc21 | 2µM* | 9.5µM* | 2.2µM* | 17% | 11µM*
COc1ccccc1CNC(=O)c1cccc(NC(=O)N2CCSc3ncccc32)c1 | / | -3% | / | / | /
O=Cc1cc(N=Nc2ccccc2Cl)ccc1O | 2.2µM* | 19µM* | 2.5µM* | 11% | /
O=C(Nc1ccc(NC(=O)c2cccs2)cc1)c1ccc2c(c1)OCCO2 | -16% | -7% | -4% | ? | /

Compound activity as filed in PubChem BioAssay.
